Measured values from PubChem BioAssay AID504882 (Broad Institute, 2011).
In all, about 1,200 compounds went through this assay and about 290 (24%) were called active. Another 9% or so got no clear call; they are omitted. The rule behind the calls is not given here. A selection follows. Where a call stands in place of a potency, no number is given. Potency and affinity values are given separately.

test: cytotoxicity in EBV lymphoblastoid cells, dose response, cytotoxicity control, cell-based, plate reader, cherry-picks, set 2 (AID 504882); conditions: EBV lymphoblastoid cells (LCL) viability; series mostly up to 19.5 µM

Structure (SMILES) | outcome
Cc1cc(N=Cc2c(O)ccc3cc(Br)ccc23)no1 | inactive
Cc1cc(=O)[nH]c(N/N=C/c2ccc(C)o2)n1 | inactive
CC(=O)Nc1cccc(-c2cnc(N)c(C(=O)c3cccnc3)n2)c1 | inactive
O=C(O)c1cc(=O)c2c(OCC(O)COc3cccc4oc(C(=O)O)cc(=O)c34)cccc2o1 | inactive
Cn1cc(SCC(=O)NCC2CCCO2)c2ccccc21 (configuration not stated) | inactive
Cc1ccc(-n2c(C)c([N+](=O)[O-])c3ccc(O)c(CN(C)C)c32)cc1 | inactive
NC1=NC(=O)NC1(c1ccccc1)c1ccccc1 | inactive
Cn1nc(-c2ccc(N3CCOCC3)c(NS(=O)(=O)c3ccccc3)c2)c2ccccc2c1=O | inactive
COc1ccccc1N1CCN(C(=O)CCC(=O)N2CCN(c3ccc(F)cc3)CC2)CC1 | inactive
COc1ccc(/C=C/C(=O)OCC(=O)NCc2ccco2)cc1OC | inactive
CCOc1ccc(C(=O)NC(=S)N(Cc2ccccc2)Cc2ccccc2)cc1 | inactive
COc1ccc2cc(-c3cc(C(=O)OCC(=O)NC4CCS(=O)(=O)C4)c4ccccc4n3)ccc2c1 (configuration not stated) | inactive
O=C(CCCOc1ccccc1)N1CCN(c2ccccc2)CC1 | inactive
CCn1c(CCNC(=O)c2ccc(OC)cc2)nnc1SCc1ccc(Cl)cc1Cl | inactive
CC1S/C(=C(\C#N)C(=O)NCc2ccco2)N(Cc2ccco2)C1=O (configuration not stated) | inactive
Cc1onc(-c2c(Cl)cccc2Cl)c1C(=O)N[C@@H]1C(=O)N2[C@@H]1SC(C)(C)[C@@H]2C(=O)O | inactive
Cc1cc(C)nc(SCC(=O)OCN2C(=O)c3ccccc3C2=O)n1 | inactive
Nc1ccccc1SC1CC(=O)N(c2ccccc2Cl)C1=O (configuration not stated) | inactive
Cc1ccccc1C(=O)N1CCN(c2ccc(NC(=O)c3ccco3)cc2Cl)CC1 | inactive
CCOc1ccccc1NC(=O)Cn1c(=O)sc2ccccc21 | inactive
COc1ccc(C(Nc2ccccn2)c2oc(CO)cc(=O)c2O)cc1 (configuration not stated) | inactive
CC(=O)c1ccc(NC(=O)c2noc3c2CCC3)cc1 | inactive
O=c1nc(N/N=C/C=C/c2ccccc2)cn[nH]1 | inactive

Structure (SMILES) | outcome
Cc1ccc(S(=O)(=O)NC(CC(C)C)C(=O)NCC(c2ccco2)N2CCCCC2)cc1 (configuration not stated) | inactive
COc1ccc(S(=O)(=O)NC(CC(=O)NCc2ccco2)C(C)C)cc1 (configuration not stated) | inactive
Cc1nnc(SCC(=O)N2CCC(c3noc4ccc(F)cc34)CC2)s1 | inactive
CCC(=O)NC(=S)Nc1ccccc1C(F)(F)F | inactive
COc1ccc(NC(=O)C[C@H]2C(=O)N(CCc3ccccc3)C[C@@H]2c2ccc(OC)cc2)cc1 | inactive
CC(C)c1cc(NC(=O)c2ccccc2)cc(C(C)C)c1O | inactive
O=C1OCC2=C1C(c1ccc3c(c1)OCO3)c1cc3c(cc1O2)OCO3 (configuration not stated) | inactive
CCCCCC(=O)NC(=S)Nc1ccc(Br)cc1C | inactive
Cc1cc(C(=O)CN2C(=O)c3ccccc3C2=O)c(C)n1Cc1cccs1 | inactive
COc1ccc(C(=O)N(CN2CCCC2=O)c2cc(C)on2)cc1OC | inactive
Cn1c(=O)[nH]c(=O)c2c1nc(CN1CCOCC1)n2CCCc1ccccc1 | inactive
Cc1c(NC(=O)c2cc(-c3cccs3)nc3ccccc23)c(=O)n(-c2ccccc2)n1C | inactive
CN(C1CCCCC1)S(=O)(=O)c1ccc(C(=O)N2CCN(c3nc4ccccc4s3)CC2)cc1 | inactive
O=C(CN1C(=O)CCOc2ccccc21)Nc1ccc(Cl)c(S(=O)(=O)N2CCOCC2)c1 | inactive
Cc1cccc(CNc2ncnc3ccc(-c4ccoc4)cc23)c1 | inactive
COc1cc(-c2nc(C(=O)NCC3CCCO3)cc3c2[nH]c2ccccc23)cc(OC)c1OC (configuration not stated) | inactive
CC(C)CC1C(=O)N(Cc2cn(CC3CCCCC3)nn2)CCS(=O)(=O)N1Cc1ccc(-c2ccc(F)nc2)cc1 (configuration not stated) | inactive
CCOC(=O)OC(C)OC(=O)[C@@H]1N2C(=O)[C@@H](NC(=O)[C@H](N)c3ccccc3)[C@H]2SC1(C)C (some centres not stated) | inactive
CCCc1cc(=O)[nH]c(SCC(=O)NC2CCCCC2)n1 | inactive
Cc1ccc(C)c(N2CCN(S(=O)(=O)c3ccc4c(c3)CCN4C(=O)CCC(=O)O)CC2)c1 | inactive
Cc1ccnc(SCCn2c(N3CCN(c4ccccc4)CC3)nc3c2c(=O)[nH]c(=O)n3C)n1 | inactive
O=C(CCC(=O)NNC(=O)Nc1cccc(Cl)c1)NCc1ccccc1 | inactive
Cc1ccccc1C(=O)NC(=S)Nc1ccc(N2CCN(C(=O)c3ccccc3)CC2)cc1 | inactive

Structure (SMILES) | outcome
COCCNC(=O)NC12CC3(C)CC(C)(CC(C)(C3)C1)C2 | inactive
COCCn1c(SCc2ccc(C(=O)OC)o2)nnc1-c1c[nH]c2ccccc12 | inactive
CCOc1ccc(OCc2cccc(C(=O)N3CCCC3)c2)cc1 | inactive
COc1ccc(C(=O)Nc2cccc(C(=O)N/N=C/c3ccc(OC)cc3OC)c2)cc1 | inactive
O=S(=O)(N/N=C/c1ccccc1F)c1ccccc1 | inactive
CSc1nc2cc3c(cc2n1C(=O)c1ccc(C)cc1)OCCO3 | inactive
Nc1cc2ccncc2c2ccccc12 | inactive
CC(C)NCC(O)COc1cccc2ccccc12 (configuration not stated) | inactive
COc1ccc(-n2c(C)c([N+](=O)[O-])c3ccc(O)c(CN(C)C)c32)cc1 | inactive
Cc1ccc(C(=O)NCC(=O)N(C)Cc2cccc(F)c2)s1 | inactive
COc1ccc(-n2c(C)c(C(C)=O)c3cc(O)ccc32)cc1 | inactive
CC(CNC1CCCCC1)OC(=O)c1ccccc1 (configuration not stated) | inactive
CC(C)c1ccc(OCc2cccc(C(=O)N/N=C/c3cccnc3)c2)cc1 | inactive
CC(C)(C)c1ccc(-c2noc(CCC(N)=O)n2)cc1 | inactive
COCCn1c(SCC(=O)NCc2ccco2)nnc1-c1c[nH]c2ccccc12 | inactive
CCOC(=O)C1=C(C)NC(C)=C(C(=O)OCC)C1C(=O)OCC(=O)N(C)C1CCS(=O)(=O)C1 (configuration not stated) | inactive
COc1ccc(-c2csc3ncnc(NCCCO)c23)cc1 | inactive
COc1cc(C2NC(=O)NC(C)=C2C(=O)OC2CCCC(C)C2)cc(Br)c1O (configuration not stated) | inactive
COc1cccc(CC(=O)NNC(=O)c2ccc3c(c2)OCO3)c1 | inactive
CCCN(CC)c1ncnc2[nH]ncc12 | inactive
Cc1cc(N2CCOCC2)c2c(N)c(Br)cc(C)c2n1 | inactive
